Measurements as given in the supplement of paper PMC10720658.
± gives the standard deviation of the averaged measurements.

System: AEK1 (Tb927.3.2440)
Assay: percent reduction in TR-FRET probe signal relative to DMSO control; higher = stronger displacement of ATP-site probe (binding)
Details: 1 µM; incubation time 1 h

Row | SMILES | percent reduction in TR-FRET probe signal [%]
1 | Cc1cnc(Nc2ccc(N3CCN(C)CC3)cc2)nc1Nc1cccc(S(=O)(=O)NC(C)(C)C)c1 | 5.49 ± 1.9
2 | CCOc1cc(C(=O)N2CCC(N3CCN(C)CC3)CC2)ccc1Nc1ncc2c(n1)N(C1CCCC1)c1ccccc1C(=O)N2C | -3.15 ± 9.5
3 | CC(C)N(CCC(=O)c1ccc2ccccc2c1)Cc1ccccc1.Cl | 1.95 ± 3.1
4 | COc1cc2c(Oc3ccc4[nH]c(C)cc4c3F)ncnc2cc1OCCCN1CCCC1 [Cediranib (AZD2171)] | 63.4 ± 7.6
5 | Cc1cc(Nc2nc(N[C@@H](C)c3ccc(F)cc3)c(C#N)cc2F)n[nH]1 | 56.3 ± 7.3
6 | CCc1cnn2c(NCc3ccc[n+]([O-])c3)cc(N3CCCC[C@H]3CCO)nc12 | -4.69 ± 4.1
7 | NC[C@@](O)(c1ccc(Cl)cc1)c1ccc(-c2cn[nH]c2)cc1 | 11 ± 16
8 | CC(C)(C)c1cc(/C=C(\C#N)C(N)=S)cc(C(C)(C)C)c1O [Tyrphostin AG 879] | 4.66 ± 0.43
9 | CO[C@H]1C[C@@H]2CC[C@@H](C)[C@@](O)(O2)C(=O)C(=O)N2CCCC[C@H]2C(=O)O[C@H]([C@H](C)C[C@@H]2CC[C@H](n3cnnn3)[C@H](OC)C2)CC(=O)[C@H](C)/C=C(\C)[C@@H](O)[C@@H](OC)C(=O)[C@H](C)C[C@H](C)/C=C/C=C/C=C/1C [Zotarolimus(ABT-578)] | -16.6 ± 5
10 | COc1ccc(-c2ccc3c(N4CCOCC4)nc(N4C[C@@H](C)O[C@@H](C)C4)nc3n2)cc1CO | -3.76 ± 6.3
11 | CC(C)NC[C@@H](C(=O)N1CCN(c2ncnc3c2[C@H](C)C[C@H]3O)CC1)c1ccc(Cl)cc1 | 11.4 ± 8.1
12 | Cc1cc(C(C)Nc2ccccc2)c2nc(N3CCOCC3)cc(=O)n2c1 (configuration not stated) | -4.42 ± 15
13 | CN1CCC(COc2cnc(-c3cccc(Cn4nc(-c5cccc(C#N)c5)ccc4=O)c3)nc2)CC1 | 6 ± 15
14 | CNC(=O)c1cc(Oc2ccc(NC(=O)Nc3ccc(Cl)c(C(F)(F)F)c3)cc2)ccn1.Cc1ccc(S(=O)(=O)O)cc1 [Sorafenib Tosylate] | 17 ± 12
15 | Cc1cc(Nc2cc(N3CCN(C)CC3)nc(/C=C/c3ccccc3)n2)n[nH]1 | 20.9 ± 12
16 | COc1cc(CCc2cc(NC(=O)c3ccc(N4C[C@@H](C)N[C@@H](C)C4)cc3)n[nH]2)cc(OC)c1 | 2.07 ± 10
17 | Nc1ncnc2c1c(-c1cccc(OCc3ccccc3)c1)cn2[C@H]1C[C@@H](CN2CCC2)C1 | 0.997 ± 12
18 | Cc1nc2c(-c3cnc(N)nc3)nc(N3CCOCC3)nc2n1C(C)C | -5.76 ± 8.3
19 | COc1cccc(-c2cc(=O)c3ccccc3o2)c1N | -1.76 ± 8

Row | SMILES | percent reduction in TR-FRET probe signal [%]
20 | CN1CCN(c2ccc(Nc3cc(-c4cccc(-n5ccc6cc(C7CC7)cc(F)c6c5=O)c4CO)cn(C)c3=O)nc2)CC1 | 6.04 ± 9
21 | Nc1cc(C(F)(F)F)c(-c2cc(N3CCOCC3)nc(N3CCOCC3)n2)cn1 [BKM120 (NVP-BKM120, Buparlisib)] | 8.62 ± 16
22 | O=c1cc(-c2cccc3c2Sc2ccccc2S3)oc(N2CCOCC2)c1 | -8.85 ± 7.2
23 | Clc1ccc(C2(c3ccc(-c4cn[nH]c4)cc3)CCNCC2)cc1 | 27.3 ± 17
24 | C=CC(=O)Nc1ccc2ncnc(Nc3cccc(Br)c3)c2c1 | 12 ± 5.5
25 | C[C@@H](Oc1cc(-c2cnn(C3CCNCC3)c2)cnc1N)c1c(Cl)ccc(F)c1Cl | 35.4 ± 13
26 | CCO.N#CC(=C(\N)Sc1ccccc1N)/C(C#N)=C(/N)Sc1ccccc1N | 0.443 ± 7.1
27 | CCCCCCCCCCCCc1ccc(S(=O)(=O)Nc2nncs2)cc1 | 11.2 ± 4.2
28 | C#Cc1cccc(Nc2ncnc3cc(OCCOC)c(OCCO)cc23)c1.Cl | -0.453 ± 12
29 | Nc1nc(NCCNc2ncc(-n3ccnc3)c(-c3ccc(Cl)cc3Cl)n2)ccc1[N+](=O)[O-] | 4.72 ± 12
30 | CNC(=O)c1cc(Oc2ccc3nc(N[C@@H]4CCCC[C@H]4O)sc3c2)ccn1 | -6.41 ± 1.1
31 | CCN(CC)CCCC(C)Nc1ccnc2cc(Cl)ccc12.O=P(O)(O)O.O=P(O)(O)O (configuration not stated) [Chloroquine Phosphate] | -15.1 ± 5.7
32 | O=C(c1ccc(/C=C/c2n[nH]c3ccccc23)cc1)N1CCNCC1 | 51.6 ± 14
33 | CC[C@H](Nc1ncnc2[nH]cnc12)c1nc2cccc(F)c2c(=O)n1-c1ccccc1 [CAL-101 (Idelalisib, GS-1101)] | 0.66 ± 12
34 | C=CC(=O)Nc1cccc(Nc2nc(Nc3ccc(NC4CN(CCF)C4)cc3OC)ncc2C(F)(F)F)c1 | -12.2 ± 9.2
35 | CN1CCC(Nc2nc(Nc3ccc(Oc4ccccc4)cc3)c3c(=O)[nH]cc(Br)c3n2)CC1 | 35.3 ± 9.5
36 | C[C@H](NC(=O)/C(C#N)=C/c1cccc(Br)n1)c1ccccc1 | -10.8 ± 3.7
37 | Cc1[nH]c(/C=C2\C(=O)Nc3ccc(S(=O)(=O)Cc4c(Cl)cccc4Cl)cc32)c(C)c1C(=O)N1CCC[C@@H]1CN1CCCC1 | -5.64 ± 15
